From PubChem BioAssay
Results with a measured potency or affinity are listed apart. Activity calls are given as the source filed them. Unless noted, how the calls were made is not given here.

What follows are compounds tested against Calcium-dependent protein kinase 1 (Plasmodium falciparum (isolate 3D7)) (UniProt P62344) (assay: PfCDPK1 kinase inhibitors, biochemical, TCAMS library (AID 1159585; cut-off not given, nearly all actives have IC50 up to about 0.98 µM;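 further: inhibitors leave more ATP so luminescence rises with inhibition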)). Details: recombinant PfCDPK1, Kinase-Glo ATP depletion luminescence.
Chain of Calcium-dependent protein kinase 1 (Plasmodium falciparum (isolate 3D7)) (P62344 whole entry, looked up): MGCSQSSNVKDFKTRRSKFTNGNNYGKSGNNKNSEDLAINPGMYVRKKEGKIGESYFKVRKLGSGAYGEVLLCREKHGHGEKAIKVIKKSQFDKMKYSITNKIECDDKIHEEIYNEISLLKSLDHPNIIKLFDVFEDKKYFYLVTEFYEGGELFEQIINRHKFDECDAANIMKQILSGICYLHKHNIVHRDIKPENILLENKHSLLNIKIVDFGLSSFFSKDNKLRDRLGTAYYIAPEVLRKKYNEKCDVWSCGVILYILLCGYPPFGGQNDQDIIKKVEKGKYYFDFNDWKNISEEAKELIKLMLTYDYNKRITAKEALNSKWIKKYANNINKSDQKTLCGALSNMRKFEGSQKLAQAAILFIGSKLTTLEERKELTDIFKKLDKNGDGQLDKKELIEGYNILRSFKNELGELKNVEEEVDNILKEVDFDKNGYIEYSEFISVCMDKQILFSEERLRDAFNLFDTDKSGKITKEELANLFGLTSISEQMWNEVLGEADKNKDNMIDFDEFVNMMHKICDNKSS

outcome, inactive:
COc1cc2c(cc1C(F)(F)F)N(C(=O)Nc1cc(F)c(F)c(-c3cccnc3)c1)CC2
CCCn1cc2c(ccc3nc(N)nc(N)c32)n1
Oc1ccc2[nH]c(-c3cccs3)nc2c1CN1CCC(N2CCCC2)CC1
CN1Cc2cc(NC(=O)/C=C/c3ccccc3Cl)ccc2C(C)(C)C1
CN(C)CCOc1ccc2[nH]c(-c3cccc(OCc4ccccc4)c3)nc2c1C#N
O=C(NC1CCN(Cc2ccccc2O)C1)c1cccc(C(F)(F)F)c1 (stereo not given)
Cc1cc(NN=Cc2ccc(Cl)cc2)c2ccc(F)cc2n1
O=C(CCCC(=O)Nc1ccc(C2=NCCN2)cc1)Nc1ccc(C2=NCCN2)cc1
O=C(NC1CCCCN(Cc2ccc3c(c2)OCCO3)C1)c1cc(-c2ccccc2F)cs1 (stereo not given)
CC(=O)N1CCC(C(=O)Nc2ccc(-c3cccc(-c4nc5ccc(C(F)(F)F)cc5[nH]4)c3)cc2)CC1
O=[N+]([O-])c1ccccc1C=NNc1c2c(nc3ccccc13)CCCC2
CCNc1cc(C(=O)N[C@@H](Cc2ccccc2)[C@H](O)CNCc2cccc(-n3ccnc3)c2)cc(N2CCCC2=O)c1
Cc1cccc2[nH]c(-c3ccc(-c4ccc(CN5CCC(C(N)=O)CC5)cc4)s3)nc12
Cc1cccc2[nH]c(-c3ccc(-c4cccc(C(=O)N5CCCCC5C(C)O)c4)s3)nc12 (stereo not given)
COc1ccc2ncc(F)c([C@H](O)CN3CCC(NCc4cc5c(cn4)OCCO5)CC3)c2c1
C[C@@H]1CN(c2cnn(C/C=C/c3ccc(NC(=O)c4ccc5nonc5c4)cc3)c(=O)c2Cl)C[C@H](C)N1
Cc1cccc2[nH]c(-c3ccc(-c4cccc(CNCc5cccc(N)c5)c4)cc3)nc12
CN(C)CC(=O)Nc1ccc(Nc2nccc(NCC(O)c3ccccc3)n2)cc1 (stereo not given)
S=C(NN=Cc1ccccn1)Nc1ccc(Cl)c(Cl)c1
O=C(n1c(-c2cc3ccccc3n2C(=O)C(F)(F)F)cc2ccccc21)C(F)(F)F
N#Cc1ccc(NC(=O)Nc2ccc3c(c2)CCN(C2CCC2)CC3)cc1
c1csc(-c2ccc3c(c2)CC(NCc2c[nH]c4cnccc24)C3)c1 (stereo not given)
CCOc1ccc(-c2nonc2NC(=O)c2ccc(OC(C)C)cc2)cc1OCC
O=C(Nc1ccc(Cl)cc1)Nc1ccc2nonc2c1
CC(=O)c1ccc(NC(=O)C2c3ccccc3C(=O)N(CC(C)C)C2c2cccs2)cc1 (stereo not given)
CC(C)(C)c1ccc(CN2CCC(CNC(=O)c3cc(-c4cccc(F)c4)cs3)C2)cc1 (stereo not given)
CCCNC(=O)C1CCN(C(c2ccccc2)c2ccc(Cl)c(Cl)c2)CC1 (stereo not given)
Cc1cccc2[nH]c(-c3ccc(-c4ccc(CNCC5CCCO5)cc4)s3)nc12 (stereo not given)
CN1CCN(c2cccc(-c3nnc(-c4ccc(OCC(=O)NCc5ccc(C(F)(F)F)cc5)c([N+](=O)[O-])c4)o3)c2)CC1
COc1ccc(NC(=O)[C@H](CC(C)C)Nc2ccnc(Nc3ccccc3)n2)cc1
CCCCN(C)CC#Cc1ccc(-c2ccc3[nH]c(C)c(Br)c(=O)c3c2)cn1
Clc1ccc(-n2cnc3c(Nc4ccc(Oc5ccccc5)cc4)ncnc32)cc1Cl
CCCCNc1nc(NCCCC)c2c(C)c(Cc3ccccc3)c(NCCCC)nc2n1
O=c1cc(NCCCNCc2cc(C(F)(F)F)ccc2F)[nH]c2ccccc12
COc1ccc(NC(=O)[C@H](Cc2ccccc2)Nc2cc(C)nc(NCCc3ccc(F)cc3)n2)cc1
O=C(NCCN1CCCC1)c1ccc(-c2ccc(-c3nc4ccc(C(F)(F)F)cc4[nH]3)s2)cc1
COc1ccc2sc(CNCCCNc3cc(=O)c4ccccc4[nH]3)c(Cl)c2c1
CCc1cn2c3c(cc(C(=O)N[C@@H](Cc4ccccc4)[C@H](O)CNCc4ccccc4)cc13)N(C)S(=O)(=O)CC2
CS(=O)(=O)N(c1ccc(F)cc1)c1cc(C(=O)N[C@@H](Cc2ccccc2)[C@H](O)CNCc2cccc(C(F)(F)F)c2)cc(N2CCCC2=O)c1
CC(C)(CNCc1ccc(C(F)(F)F)cc1)c1nc(-c2ccc(Cl)c(O)c2)c(-c2ccncc2)[nH]1

What follows are compounds tested against Plasmodium falciparum protein kinase 6 (PK6, PF3D7_1337100) (UniProt Q8IDW1) (assay: PfPK6 kinase inhibitors, biochemical, TCAMS library (AID 1159586)). Details: recombinant PfPK6, Kinase-Glo ATP depletion luminescence.
Chain of Plasmodium falciparum protein kinase 6 (PK6, PF3D7_1337100) (Q8IDW1 1-305): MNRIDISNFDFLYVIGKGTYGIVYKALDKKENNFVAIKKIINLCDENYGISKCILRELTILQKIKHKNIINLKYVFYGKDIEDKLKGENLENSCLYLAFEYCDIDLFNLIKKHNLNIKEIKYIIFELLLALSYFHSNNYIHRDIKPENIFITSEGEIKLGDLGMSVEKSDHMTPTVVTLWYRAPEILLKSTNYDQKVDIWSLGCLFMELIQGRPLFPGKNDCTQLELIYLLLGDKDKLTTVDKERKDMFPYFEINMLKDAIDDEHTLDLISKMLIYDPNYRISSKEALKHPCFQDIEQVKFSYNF

outcome, inactive:
COc1cc2c(cc1C(F)(F)F)N(C(=O)Nc1cc(F)c(F)c(-c3cccnc3)c1)CC2
CCCn1cc2c(ccc3nc(N)nc(N)c32)n1
Oc1ccc2[nH]c(-c3cccs3)nc2c1CN1CCC(N2CCCC2)CC1
CN1Cc2cc(NC(=O)/C=C/c3ccccc3Cl)ccc2C(C)(C)C1
CN(C)CCOc1ccc2[nH]c(-c3cccc(OCc4ccccc4)c3)nc2c1C#N
O=C(NC1CCN(Cc2ccccc2O)C1)c1cccc(C(F)(F)F)c1 (stereo not given)
Cc1cc(NN=Cc2ccc(Cl)cc2)c2ccc(F)cc2n1
O=C(CCCC(=O)Nc1ccc(C2=NCCN2)cc1)Nc1ccc(C2=NCCN2)cc1
O=C(NC1CCCCN(Cc2ccc3c(c2)OCCO3)C1)c1cc(-c2ccccc2F)cs1 (stereo not given)
CC(=O)N1CCC(C(=O)Nc2ccc(-c3cccc(-c4nc5ccc(C(F)(F)F)cc5[nH]4)c3)cc2)CC1
O=[N+]([O-])c1ccccc1C=NNc1c2c(nc3ccccc13)CCCC2
CCNc1cc(C(=O)N[C@@H](Cc2ccccc2)[C@H](O)CNCc2cccc(-n3ccnc3)c2)cc(N2CCCC2=O)c1
Cc1cccc2[nH]c(-c3ccc(-c4ccc(CN5CCC(C(N)=O)CC5)cc4)s3)nc12
Cc1cccc2[nH]c(-c3ccc(-c4cccc(C(=O)N5CCCCC5C(C)O)c4)s3)nc12 (stereo not given)
COc1ccc2ncc(F)c([C@H](O)CN3CCC(NCc4cc5c(cn4)OCCO5)CC3)c2c1
C[C@@H]1CN(c2cnn(C/C=C/c3ccc(NC(=O)c4ccc5nonc5c4)cc3)c(=O)c2Cl)C[C@H](C)N1
Cc1cccc2[nH]c(-c3ccc(-c4cccc(CNCc5cccc(N)c5)c4)cc3)nc12
CN(C)CC(=O)Nc1ccc(Nc2nccc(NCC(O)c3ccccc3)n2)cc1 (stereo not given)
S=C(NN=Cc1ccccn1)Nc1ccc(Cl)c(Cl)c1
O=C(n1c(-c2cc3ccccc3n2C(=O)C(F)(F)F)cc2ccccc21)C(F)(F)F
N#Cc1ccc(NC(=O)Nc2ccc3c(c2)CCN(C2CCC2)CC3)cc1
c1csc(-c2ccc3c(c2)CC(NCc2c[nH]c4cnccc24)C3)c1 (stereo not given)
CCOc1ccc(-c2nonc2NC(=O)c2ccc(OC(C)C)cc2)cc1OCC
O=C(Nc1ccc(Cl)cc1)Nc1ccc2nonc2c1
CC(=O)c1ccc(NC(=O)C2c3ccccc3C(=O)N(CC(C)C)C2c2cccs2)cc1 (stereo not given)
CC(C)(C)c1ccc(CN2CCC(CNC(=O)c3cc(-c4cccc(F)c4)cs3)C2)cc1 (stereo not given)
CCCNC(=O)C1CCN(C(c2ccccc2)c2ccc(Cl)c(Cl)c2)CC1 (stereo not given)
Cc1cccc2[nH]c(-c3ccc(-c4ccc(CNCC5CCCO5)cc4)s3)nc12 (stereo not given)
CN1CCN(c2cccc(-c3nnc(-c4ccc(OCC(=O)NCc5ccc(C(F)(F)F)cc5)c([N+](=O)[O-])c4)o3)c2)CC1
COc1ccc(NC(=O)[C@H](CC(C)C)Nc2ccnc(Nc3ccccc3)n2)cc1
CCCCN(C)CC#Cc1ccc(-c2ccc3[nH]c(C)c(Br)c(=O)c3c2)cn1
Clc1ccc(-n2cnc3c(Nc4ccc(Oc5ccccc5)cc4)ncnc32)cc1Cl
CCCCNc1nc(NCCCC)c2c(C)c(Cc3ccccc3)c(NCCCC)nc2n1
O=c1cc(NCCCNCc2cc(C(F)(F)F)ccc2F)[nH]c2ccccc12
COc1ccc(NC(=O)[C@H](Cc2ccccc2)Nc2cc(C)nc(NCCc3ccc(F)cc3)n2)cc1
O=C(NCCN1CCCC1)c1ccc(-c2ccc(-c3nc4ccc(C(F)(F)F)cc4[nH]3)s2)cc1
COc1ccc2sc(CNCCCNc3cc(=O)c4ccccc4[nH]3)c(Cl)c2c1
CCc1cn2c3c(cc(C(=O)N[C@@H](Cc4ccccc4)[C@H](O)CNCc4ccccc4)cc13)N(C)S(=O)(=O)CC2
CS(=O)(=O)N(c1ccc(F)cc1)c1cc(C(=O)N[C@@H](Cc2ccccc2)[C@H](O)CNCc2cccc(C(F)(F)F)c2)cc(N2CCCC2=O)c1
CC(C)(CNCc1ccc(C(F)(F)F)cc1)c1nc(-c2ccc(Cl)c(O)c2)c(-c2ccncc2)[nH]1
